# Experimental data as given in publication PMC11006913.
# Substitutions are numbered along the chain they refer to.
# Experiments:
# Test in all cases: PBM; 200 nM protein, PBS
# Details in all cases: dsDNA, one strand shown
# HOXB4 [1] = target: HOXB4 (Homo sapiens, UniProt P17483 148-234)
# VENTX [2] = target: T1, VENTX (Homo sapiens, UniProt O95231 78-163, R121Q)
# T1 sequence: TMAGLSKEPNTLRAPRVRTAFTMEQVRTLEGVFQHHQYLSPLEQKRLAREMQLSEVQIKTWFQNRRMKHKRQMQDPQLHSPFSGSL
# HOXA4 [3] = target: HOXA4 (Homo sapiens, UniProt Q00056 201-287, W262R)
# Chain of HOXA4 (Homo sapiens, UniProt Q00056 201-287, W262R) (Q00056 201-287 W262R): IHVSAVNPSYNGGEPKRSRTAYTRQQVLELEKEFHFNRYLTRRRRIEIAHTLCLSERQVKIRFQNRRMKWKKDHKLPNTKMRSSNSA
# VENTX [4] = target: T2, VENTX (Homo sapiens, UniProt O95231 78-163)
# T2 sequence: T1 sequence with Q44R
# VENTX [5] = target: T3, VENTX (Homo sapiens, UniProt O95231 78-163, Y115F)
# T3 sequence: T1 sequence with Y38F, Q44R
# HOXA2 [6] = target: HOXA2 (Homo sapiens, UniProt O43364 129-215, R185T)
# Chain of HOXA2 (Homo sapiens, UniProt O43364 129-215, R185T) (O43364 129-215 R185T): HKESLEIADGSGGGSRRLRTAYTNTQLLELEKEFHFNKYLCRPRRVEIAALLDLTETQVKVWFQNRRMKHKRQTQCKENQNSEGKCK
# HOXA4 [7] = target: HOXA4 (Homo sapiens, UniProt Q00056 201-287, R217L)
# Chain of HOXA4 (Homo sapiens, UniProt Q00056 201-287, R217L) (Q00056 201-287 R217L): as the sequence (Q00056 201-287 W262R) above, with R17L, R62W counted along it
# HOXB4 [8] = target: HOXB4 (Homo sapiens, UniProt P17483 148-234, V174I)
# Chain of HOXB4 (Homo sapiens, UniProt P17483 148-234, V174I) (P17483 148-234 V174I): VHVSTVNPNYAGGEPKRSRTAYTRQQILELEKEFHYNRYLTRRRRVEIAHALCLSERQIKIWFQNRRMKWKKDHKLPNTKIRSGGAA
# NKX2-6 = target: T4, NKX2-6 (Homo sapiens, UniProt A6NCS4 118-204)
# T4 sequence: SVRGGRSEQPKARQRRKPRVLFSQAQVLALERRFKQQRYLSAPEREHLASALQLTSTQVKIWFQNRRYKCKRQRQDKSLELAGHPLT
# HOXA2 [9] = target: HOXA2 (Homo sapiens, UniProt O43364 129-215, R185K)
# Chain of HOXA2 (Homo sapiens, UniProt O43364 129-215, R185K) (O43364 129-215 R185K): as the sequence (O43364 129-215 R185T) above, with T57K counted along it
# HOXA4 [10] = target: HOXA4 (Homo sapiens, UniProt Q00056 201-287)
# Chain of HOXA4 (Homo sapiens, UniProt Q00056 201-287) (Q00056 201-287): as the sequence (Q00056 201-287 W262R) above, with R62W counted along it
# VAX1 [11] = target: VAX1 (Homo sapiens, UniProt Q5SQQ9 86-172)
# Chain of VAX1 (Homo sapiens, UniProt Q5SQQ9 86-172) (Q5SQQ9 86-172): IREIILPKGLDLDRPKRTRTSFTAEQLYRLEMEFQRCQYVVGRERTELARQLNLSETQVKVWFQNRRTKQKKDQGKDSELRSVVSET
# VAX1 [12] = target: VAX1 (Homo sapiens, UniProt Q5SQQ9 86-172, T142I)
# Chain of VAX1 (Homo sapiens, UniProt Q5SQQ9 86-172, T142I) (Q5SQQ9 86-172 T142I): as the sequence (Q5SQQ9 86-172) above, with T57I counted along it
# HOXA2 [13] = target: HOXA2 (Homo sapiens, UniProt O43364 129-215, Y150S)
# Chain of HOXA2 (Homo sapiens, UniProt O43364 129-215, Y150S) (O43364 129-215 Y150S): as the sequence (O43364 129-215 R185T) above, with Y22S, T57R counted along it
# HOXA4 [14] = target: HOXA4 (Homo sapiens, UniProt Q00056 201-287, W262F)
# Chain of HOXA4 (Homo sapiens, UniProt Q00056 201-287, W262F) (Q00056 201-287 W262F): as the sequence (Q00056 201-287 W262R) above, with R62F counted along it
# HOXA2 [15] = target: HOXA2 (Homo sapiens, UniProt O43364 129-215)
# Chain of HOXA2 (Homo sapiens, UniProt O43364 129-215) (O43364 129-215): as the sequence (O43364 129-215 R185T) above, with T57R counted along it
# VAX1 [16] = target: VAX1 (Homo sapiens, UniProt Q5SQQ9 86-172, K157R)
# Chain of VAX1 (Homo sapiens, UniProt Q5SQQ9 86-172, K157R) (Q5SQQ9 86-172 K157R): as the sequence (Q5SQQ9 86-172) above, with K72R counted along it
# HOXA7 [17] = target: HOXA7 (Homo sapiens, UniProt P31268 116-202)
# Chain of HOXA7 (Homo sapiens, UniProt P31268 116-202) (P31268 116-202): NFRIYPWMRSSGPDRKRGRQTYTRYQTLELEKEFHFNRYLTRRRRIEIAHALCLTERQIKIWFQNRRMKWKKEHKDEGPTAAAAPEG
# HOXC10 [18] = target: HOXC10 (Homo sapiens, UniProt Q9NYD6 254-340)
# Chain of HOXC10 (Homo sapiens, UniProt Q9NYD6 254-340) (Q9NYD6 254-340): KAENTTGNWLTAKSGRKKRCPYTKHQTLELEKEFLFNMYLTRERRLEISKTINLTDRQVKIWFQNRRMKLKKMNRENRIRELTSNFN
# HOXD13 [19] = target: HOXD13 (Homo sapiens, UniProt P35453 263-343, T313R)
# Chain of HOXD13 (Homo sapiens, UniProt P35453 263-343, T313R) (P35453 263-343 T313R): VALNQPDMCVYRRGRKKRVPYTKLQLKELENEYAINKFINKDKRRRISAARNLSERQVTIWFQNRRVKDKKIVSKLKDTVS
# HOXD13 [20] = target: HOXD13 (Homo sapiens, UniProt P35453 263-343)
# Chain of HOXD13 (Homo sapiens, UniProt P35453 263-343) (P35453 263-343): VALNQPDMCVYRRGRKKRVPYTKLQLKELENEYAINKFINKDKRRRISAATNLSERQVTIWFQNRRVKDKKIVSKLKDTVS
# HOXC10 [21] = target: HOXC10 (Homo sapiens, UniProt Q9NYD6 254-340, K271E)
# Chain of HOXC10 (Homo sapiens, UniProt Q9NYD6 254-340, K271E) (Q9NYD6 254-340 K271E): as the sequence (Q9NYD6 254-340) above, with K18E counted along it
# HOXD13 [22] = target: HOXD13 (Homo sapiens, UniProt P35453 263-343, T313A)
# Chain of HOXD13 (Homo sapiens, UniProt P35453 263-343, T313A) (P35453 263-343 T313A): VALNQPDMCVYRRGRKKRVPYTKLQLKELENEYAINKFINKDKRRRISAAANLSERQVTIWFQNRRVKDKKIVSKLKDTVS
# HOXA7 [23] = target: HOXA7 (Homo sapiens, UniProt P31268 116-202, W177C)
# Chain of HOXA7 (Homo sapiens, UniProt P31268 116-202, W177C) (P31268 116-202 W177C): as the sequence (P31268 116-202) above, with W62C counted along it
# HOXB6 [24] = target: HOXB6 (Homo sapiens, UniProt P17509 132-218, K202E)
# Chain of HOXB6 (Homo sapiens, UniProt P17509 132-218, K202E) (P17509 132-218 K202E): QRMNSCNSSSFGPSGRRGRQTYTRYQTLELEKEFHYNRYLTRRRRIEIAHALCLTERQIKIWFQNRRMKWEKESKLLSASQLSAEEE
# HOXB6 [25] = target: HOXB6 (Homo sapiens, UniProt P17509 132-218)
# Chain of HOXB6 (Homo sapiens, UniProt P17509 132-218) (P17509 132-218): as the sequence (P17509 132-218 K202E) above, with E71K counted along it
# Chain of HOXB4 (Homo sapiens, UniProt P17483 148-234) (P17483 148-234): as the sequence (P17483 148-234 V174I) above, with I27V counted along it
sequence,measurement,setting,value
CTAATGAC,binding signal,HOXB4 [1],"13.2 upbm affinity estimate (log intensity, higher = more binding, comparable within an allelic series)"
same,binding signal,VENTX [2],"11.9 upbm affinity estimate (log intensity, higher = more binding, comparable within an allelic series)"
same,binding signal,HOXA4 [3],"10.6 upbm affinity estimate (log intensity, higher = more binding, comparable within an allelic series)"
same,binding signal,VENTX [4],"12.5 upbm affinity estimate (log intensity, higher = more binding, comparable within an allelic series)"
same,binding signal,VENTX [5],"11.9 upbm affinity estimate (log intensity, higher = more binding, comparable within an allelic series)"
same,binding signal,HOXA2 [6],"13.1 upbm affinity estimate (log intensity, higher = more binding, comparable within an allelic series)"
same,binding signal,HOXA4 [7],"12.1 upbm affinity estimate (log intensity, higher = more binding, comparable within an allelic series)"
same,binding signal,HOXB4 [8],"13.9 upbm affinity estimate (log intensity, higher = more binding, comparable within an allelic series)"
same,binding signal,NKX2-6,"11.7 upbm affinity estimate (log intensity, higher = more binding, comparable within an allelic series)"
same,binding signal,HOXA2 [9],"13.7 upbm affinity estimate (log intensity, higher = more binding, comparable within an allelic series)"
same,binding signal,HOXA4 [10],"13.9 upbm affinity estimate (log intensity, higher = more binding, comparable within an allelic series)"
same,binding signal,VAX1 [11],"13.3 upbm affinity estimate (log intensity, higher = more binding, comparable within an allelic series)"
same,binding signal,VAX1 [12],"13.2 upbm affinity estimate (log intensity, higher = more binding, comparable within an allelic series)"
same,binding signal,HOXA2 [13],"10.9 upbm affinity estimate (log intensity, higher = more binding, comparable within an allelic series)"
same,binding signal,HOXA4 [14],"12 upbm affinity estimate (log intensity, higher = more binding, comparable within an allelic series)"
same,binding signal,HOXA2 [15],"12.9 upbm affinity estimate (log intensity, higher = more binding, comparable within an allelic series)"
same,binding signal,VAX1 [16],"13.2 upbm affinity estimate (log intensity, higher = more binding, comparable within an allelic series)"
CGCCGCCG,binding signal,HOXB4 [1],"8.06 upbm affinity estimate (log intensity, higher = more binding, comparable within an allelic series)"
same,binding signal,VENTX [2],"8.02 upbm affinity estimate (log intensity, higher = more binding, comparable within an allelic series)"
same,binding signal,VENTX [4],"8.3 upbm affinity estimate (log intensity, higher = more binding, comparable within an allelic series)"
same,binding signal,HOXA7 [17],"8.5 upbm affinity estimate (log intensity, higher = more binding, comparable within an allelic series)"
same,binding signal,HOXC10 [18],"10 upbm affinity estimate (log intensity, higher = more binding, comparable within an allelic series)"
same,binding signal,VENTX [5],"8.17 upbm affinity estimate (log intensity, higher = more binding, comparable within an allelic series)"
same,binding signal,HOXB4 [8],"7.89 upbm affinity estimate (log intensity, higher = more binding, comparable within an allelic series)"
same,binding signal,HOXD13 [19],"9.36 upbm affinity estimate (log intensity, higher = more binding, comparable within an allelic series)"
same,binding signal,HOXD13 [20],"9.39 upbm affinity estimate (log intensity, higher = more binding, comparable within an allelic series)"
same,binding signal,HOXC10 [21],"10 upbm affinity estimate (log intensity, higher = more binding, comparable within an allelic series)"
same,binding signal,VAX1 [11],"7.38 upbm affinity estimate (log intensity, higher = more binding, comparable within an allelic series)"
same,binding signal,HOXD13 [22],"9.5 upbm affinity estimate (log intensity, higher = more binding, comparable within an allelic series)"
same,binding signal,VAX1 [12],"7.39 upbm affinity estimate (log intensity, higher = more binding, comparable within an allelic series)"
same,binding signal,HOXA7 [23],"8.25 upbm affinity estimate (log intensity, higher = more binding, comparable within an allelic series)"
same,binding signal,VAX1 [16],"7.32 upbm affinity estimate (log intensity, higher = more binding, comparable within an allelic series)"
CCATTAAG,binding signal,HOXB4 [1],"13 upbm affinity estimate (log intensity, higher = more binding, comparable within an allelic series)"
same,binding signal,VENTX [2],"11.8 upbm affinity estimate (log intensity, higher = more binding, comparable within an allelic series)"
same,binding signal,HOXA4 [3],"10.5 upbm affinity estimate (log intensity, higher = more binding, comparable within an allelic series)"
same,binding signal,VENTX [4],"12.3 upbm affinity estimate (log intensity, higher = more binding, comparable within an allelic series)"
same,binding signal,HOXA7 [17],"11.6 upbm affinity estimate (log intensity, higher = more binding, comparable within an allelic series)"
same,binding signal,VENTX [5],"11.5 upbm affinity estimate (log intensity, higher = more binding, comparable within an allelic series)"
same,binding signal,HOXB6 [24],"9.89 upbm affinity estimate (log intensity, higher = more binding, comparable within an allelic series)"
same,binding signal,HOXA4 [7],"11.8 upbm affinity estimate (log intensity, higher = more binding, comparable within an allelic series)"
same,binding signal,HOXB4 [8],"13.6 upbm affinity estimate (log intensity, higher = more binding, comparable within an allelic series)"
same,binding signal,HOXA4 [10],"13.7 upbm affinity estimate (log intensity, higher = more binding, comparable within an allelic series)"
same,binding signal,HOXA7 [23],"8.82 upbm affinity estimate (log intensity, higher = more binding, comparable within an allelic series)"
same,binding signal,HOXA4 [14],"11.3 upbm affinity estimate (log intensity, higher = more binding, comparable within an allelic series)"
same,binding signal,HOXB6 [25],"12 upbm affinity estimate (log intensity, higher = more binding, comparable within an allelic series)"
